Molecules are shown by their SMILES. This is part of a sample that, as a whole, favours compounds with a hit. Of some 83,000 tested, about 20% had one in any assay.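 The endpoint reported here, percent growth, reads 100 for growth as untreated, 0 for no net growth and -100 for all cells dead.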 Activity calls are given as the source filed them.

The assay relates to LOX IMVI melanoma. Description: NCI-60 one-dose screen, 48 h (100 = growth as untreated, 0 = no growth, -100 = all killed). The settings on record: 10 µM unless noted. The method, then:
Growth inhibition of the LOX IMVI human tumor cell line is measured as a screen for anti-cancer activity. Cells are grown in 96 well plates and exposed to the test compound for 48 hours. Compounds are tested at a single concentration, which is 10^-5 M for most compounds. The reported endpoint is percent growth (GI% or GIPRCNT), where numbers from 0 - 100% represent growth inhibition, and numbers from -100% - 0 represent cell death. For example, a value of 40 represents 60% growth inhibition. A value of 0 means no net growth occurred over the course of the experiment. A value of -40 indicates 40% of cells at the beginning of the experiment died by the end of the experiment. A value of -100 means all cells are dead at the end of the experiment.
NCI-60 Human Tumor Cell Lines Screen was performed using the standard one-dose NCI protocol, which is described in more detail at https://dtp.cancer.gov/discovery_development/nci-60/default.htm.
Compounds with GIPRCNT values below 10 were considered active. Activity score was based on GIPRCNT using the following formula: […]
Score is 0 for GIPRCNT values of 100 or above, 50 for GIPRCNT values of 0, and 100 for GIPRCNT values of -100.
Regarding `C[C@@H]1CCC2[C@@H](C)[C@H](OC(=O)CCC(=O)NCCNC(=O)Cc3cc(=O)oc4cc(N(C)C)ccc34)O[C@@H]3O[C@]4(C)CC[C@@H]1C23OO4` (stereo not given in full), the growth is -7.91% (active).

In the case of `COc1cc(NCCCN=C(N)N)c2ncccc2c1`, the growth was 104% (inactive).

For the compound `C/C(=C\c1ccn(-c2ccc(N)c(F)c2)n1)[C@@H]1C[C@@H]2O[C@]2(C)CCC[C@H](C)[C@H](O)[C@@H](C)C(=O)C(C)(C)[C@@H](O)CC(=O)O1`, the growth is 32.4% (inactive).

Consider `CC(=O)OC[C@]1(C)C=C2C(=O)[C@](C)(O)C3(CC3)C(C)=C2[C@H]1OC(=O)N(C)CCN(C)C(=O)OC(C)(C)C`, for which the growth was -6.97% (active).

For `Cc1ccccc1NC(=NCCCN1CC1)Nc1ccccc1C`, the growth was 75.3% (inactive).

For the compound `C[CH2][Sn]([Cl])([Cl])[CH2]C.Oc1ccccc1C=NCCN=Cc1ccccc1O`, the growth is 72.2% (inactive).

Turning to `CS(=O)(=O)CCN1CC2CCCC(C2)C1`, the growth was 104% (inactive).

For `CN1C(=O)C(=Cc2cn(CCCCCCn3c4ccccc4c(=O)c4ccccc43)c3ccccc23)C(=O)N(C)C1=O`, the growth was 93% (inactive).

With `O=C(Nc1ccc(O)cc1)C(Cl)(Cl)Cl`, the growth was 106% (inactive).

Consider `O=C1C=C(N2C3C4CCC(C4)C32)C(=O)C=C1c1ccccc1` (stereo not given), for which the growth was 89.9% (inactive).

As for `CN1CCCCC1C(C)(O)c1ccccc1` (stereo not given), the growth was 99% (inactive).

With `COC1=CC(=O)O[C@@H](/C=C/c2ccc3c(c2)OCO3)C1`, the growth is 98.2% (inactive).

Regarding `CCOC(=O)[C@@H](C)C[C@H](Cc1ccccc1)NC(=O)c1csc([C@@H](C[C@H](C(C)C)N(C)C(=O)[C@@H](NC(=O)[C@H]2CCCCN2C)C(C)(C)C)OC(C)=O)n1`, the growth is 10.1% (inactive).

Take `COc1ccc(/C=C\c2cc(OC)c(OC)c(OC)c2)cc1OCC(=O)Nc1nc2ccc(F)cc2s1`: the growth was 19.1% (inactive).

`NC1CC2CCCCC2CC1(O)c1ccccc1` (stereo not given): the growth was 91.9% (inactive).

With `O=C([O][Hg][CH2]C1OCCOC1[CH2][Hg][O]C(=O)c1ccccc1)c1ccccc1` (stereo not given), the growth is -92.7% (active).

Regarding `Nc1nnnc2nc[nH]c12`, the growth was 6.61% (active).

Take `COc1cc(C=Nc2cc(Cl)cc(Cl)c2)ccc1N(CCCl)CCCl`: the growth was 78.7% (inactive).

For `N#C[Se]CCN1C(=O)c2ccccc2C1=O`, the growth was 5.83% (active).

Consider `O=Cc1cn(Cc2ccc(Cl)cc2)c2ccccc12`, for which the growth was 88.2% (inactive).

Consider `CC(C)[C@]12O[C@H]1[C@@H]1O[C@]13[C@]1(O[C@H]1C[C@H]1c4c(C(=O)c5ccccc5)oc(OC(=O)c5ccccc5)c4CC[C@@]13C)[C@@H]2O`, for which the growth was 9.13% (active).

Take `COC(=O)CCc1c[nH]c2ccc(N(CCCl)CCCl)cc12`: the growth was 29.7% (inactive).

Turning to `C/C(Cc1ccc(Cl)cc1)=C(\c1ccc(OCCN2CCOCC2)cc1)c1ccc(OC(=O)Cc2ccccc2)cc1`, the growth is 97% (inactive).

Regarding `C=C1C[C@](OC)([C@H](O)C(=O)N[C@@H](OC)[C@@H]2C[C@@H](O)C(C)(C)[C@@H](C[C@@H](COC)OC)O2)O[C@H](C)[C@@H]1C`, the growth is -81.8% (active).

Turning to `CC(=O)OC1C(OC/C2=C/C3[C@@H](C(C)C)CC=C(C)[C@@H]3CC(OC(=O)/C=C/c3cn(C)cn3)[C@]3(C)C=C[C@@]2(O)O3)OCC(O)C1O` (stereo not given in full), the growth was 35.2% (inactive).

Turning to `CCN(CCO)C(Cc1ccccc1)c1ccccc1` (stereo not given), the growth is 92.6% (inactive).

For `COc1cc2c(cc1OCc1ccccc1)C(CC(C)C)=[N+](C)CC2`, the growth is 91.1% (inactive).

Turning to `CC[C@H](C)[C@H](NC(=O)C12CC(NC(C)=O)(C1)C2)C(=O)N(C)[C@H](C[C@@H](OC(C)=O)c1nc(C(=O)N[C@@H](Cc2ccccc2)C[C@H](C)C(=O)OC)cs1)C(C)C`, the growth is 16.5% (inactive).

For the compound `C[N+]12CN3CN(CN(C3)C1)C2`, the growth is 99.7% (inactive).

Turning to `OCCNC(Cc1ccccc1)c1ccc2c(c1)OCO2` (stereo not given), the growth is 93.5% (inactive).

For `CCCCCCCOC(C(=O)OCCN(CC)CC)(c1ccccc1)c1ccccc1`, the growth is 92.2% (inactive).

Consider `C=COC(=O)CCN1CC1`, for which the growth was 100% (inactive).

Turning to `CC(=O)O[C@H](C[C@H](C(C)C)N(C)C(=O)[C@@H](NC(=O)[C@H]1CCCCN1C)C(C)C)c1nc(C(=O)N[C@@H](Cc2ccccc2)C[C@H](C)C(=O)O)c(C(C)C)s1`, the growth is 10.5% (inactive).

In the case of `CC[S][Hg][Cl]`, the growth was 88.1% (inactive).

`N#C[S-].[Au+].c1ccc(CN2[CH-]N(Cc3ccccc3)C(c3ccccc3)=C2c2ccccc2)cc1`: the growth is 7.61% (active).

In the case of `CSc1nc(Cl)cc(N2CC2)n1`, the growth is 111% (inactive).

Regarding `CN1CCC(O)(c2ccc(F)cc2)C(C(=O)c2ccc(F)cc2)C1` (stereo not given), the growth was 94.3% (inactive).

With `CNC12C3C4C1C1C2C3C41C(=O)N[C@H](C(=O)N(C)[C@H](C[C@@H](OC(C)=O)c1nc(C(=O)N[C@@H](Cc2ccccc2)C[C@H](C)C(=O)OC)cs1)C(C)C)C1CC1` (stereo not given in full), the growth is 0.284% (active).

As for `O=c1[nH]cc(N(CCCl)CCCl)c(=O)[nH]1`, the growth is 46% (inactive).

For the compound `COC(=O)[C@@H](C)C[C@H](Cc1ccccc1)NC(=O)c1csc([C@@H](C[C@H](C(C)C)N(C)C(=O)C2(NC(=O)[C@H]3CCCCN3C)CC2)OC(C)=O)n1`, the growth was 3.04% (active).
